Bioassay records from PubChem BioAssay.
Jurkat NFkB inh – inhibitors of the PMA/ionomycin-induced NF-kB reporter in Jurkat cells; AID 435003; PMA/ionomycin-induced NF-kB luciferase reporter, luminescence; inhibition, % at 4 µM; actives 0.53% (n = 330,000); in the data active = inhibition above about 50%
697 NFkB inh – lowers PMA/ionomycin-induced NF-kB signal in 697 B cells; 697 B-cell NF-kB luciferase reporter, 16 h; inhibition, % at 4 µM; actives 0.33% (n = 330,000); AID 435022; in the data active = inhibition above about 35%
Beta apoptosis – blocks beta cell apoptosis; INS-1E cytokine-induced death, ATP luminescence, 48 h; percent of positive-control rescue, neutral wells zero; protection from apoptosis, % (concentration not given with the values); actives 0.8% (n = 300,000); AID 435005;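 active = Every replicate reaches about 75%, or at least half do and their mean reaches it too, limit read from the data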;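 note: 0% = cytokine-treated negative control wells and 100% = positive control rescue; higher means more ATP so stronger rescue from cytokine killing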
Gli-Sufu block – Gli-Sufu pathway antagonism; Sufu-KO-LIGHT fibroblasts, Gli luciferase reporter luminescence; inhibition, % at 5 µM; actives 0.74% (n = 340,000); AID 588413;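 active = inhibition above about 55%, limit read from the data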;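 note: 0% = DMSO-treated cells and 100% = wells with medium but no cells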
Gli antag conf – confirmation of Gli-SUFU pathway antagonists; shares compounds with Gli-Sufu block; Sufu-KO-LIGHT cells, Gli luciferase reporter, luminescence; inhibition, % at 5 µM; actives 40% (n = 2,500); AID 602428;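 active = mean inhibition at 5 µM reaching about 45%, limit read from the data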;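 note: plate controls were DMSO-treated cells for no effect and wells lacking cells for full effect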
Gli cytotox – counter-screen for Gli-SUFU antagonists: cytotoxicity; shares compounds with Gli-Sufu block; Sufu-KO-LIGHT cells cytotoxicity, ATP luminescence; cytotoxicity, % at 5 µM; actives 32% (n = 2,500); AID 651994;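 active = mean cytotoxicity at 5 µM above about 25%, limit read from the data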;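 note: cells exposed to compound overnight for roughly 16 to 18 hours; plate controls were DMSO wells with cells for no effect and medium without cells for full effect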
Wnt3a counter – inhibits Wnt3a reporter, counter-screen for Gli-SUFU antagonists | shares compounds with Gli-Sufu block | Wnt-LIGHT cells, Wnt3a-driven luciferase reporter, luminescence | inhibition, % at 6.25 µM | actives 20% (n = 2,500) | AID 651995;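 active = mean inhibition above about 25%, limit read from the data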
Active calls of the source: *; x = not tested or not shown. Shown are actives, neighbours in structure and some others; about 1.8% of the full set was active somewhere.

SMILES	Jurkat NFkB inh	697 NFkB inh	Beta apoptosis	Gli-Sufu block	Gli antag conf	Gli cytotox	Wnt3a counter
O=S(=O)(Nc1nc2ccccc2nc1N1CCc2ccccc2C1)c1ccc(Br)cc1	x	x	-3.3	-64.5	x	x	x
CCOC(=O)N/N=C\c1ccc(OC/C=C/c2ccccc2)c(OC)c1	0.7	-8.8	-0.2	-8.6	x	x	x
O=C(CCCCCn1c(=S)[nH]c2ccc(N3CCOCC3)cc2c1=O)NCc1ccc(Cl)cc1	12.1	-5.8	2.1	82.6*	17.3	14.9	-12.5
Cc1ccc(C(=O)NC(=S)Nc2ccccc2N2CCOCC2)cc1C	9.7	4.5	8.0	89.0*	22.6	14.4	-36.6
CCn1c(CNC(=O)c2ccco2)nnc1SCC(=O)Nc1cc(C)c(C)cc1Br	-4.5	-18.8	x	8.7	x	x	x
CSc1nc(N)nc2c1ncn2CC(=O)N1CCN(Cc2c(C)cc(C)cc2C)CC1	33.5	25.9	100.4*	51.4	62.0*	26.7*	43.7*
CCC(C)N1C(=O)S/C(=C/c2ccc(N3CCOCC3)cc2C)C1=O (stereo not drawn)	-93.4	-77.6	-2.1	-28.5	x	x	x
NC(=O)CC(NC(=O)c1ccc(Br)cc1)c1ccc(N2CCCCCCC2)c([N+](=O)[O-])c1 (stereo not drawn)	29.2	4.1	1.4	59.6*	35.6	17.4	-108.3
CCCC[C@@H]1CNC(=S)N1CC1CCCCC1	-8.3	-11.6	-1.2	6.6	x	x	x
Nc1ncc2c(n1)-c1cc(Cl)ccc1SC2	10.4	1.1	-5.7	11.6	x	x	x
Cc1ccc(-c2nc(CS(=O)(=O)CC(=O)NCCCN(Cc3ccccc3)C(C)C)c(C)o2)cc1	9.9	-17.7	8.8	24.2	x	x	x
CC(C)(C)c1ccc(C(=O)NCCCN2CCN(CCCNC(=O)c3ccc(C(C)(C)C)cc3)CC2)cc1	23.9	-15.2	x	71.7*	14.6	23.6	10.1
O=C1C(=O)N(CCCn2ccnc2)C(c2cccc(Br)c2)/C1=C(\O)c1ccc2c(c1)OCCO2 (stereo not drawn)	9.2	-13.3	-8.9	50.7	32.9	22.1	-16.6
CCN(C(=O)CSc1nnc(-c2ccncc2)n1Cc1ccccc1)C1CCS(=O)(=O)C1 (stereo not drawn)	1.6	12.9	-2.1	58.2*	15.3	18.7	-5.6
Cn1c(N)c(C(=O)COC(=O)C2(c3cccc(F)c3)CCCC2)c(=O)n(C)c1=O	10.3	-7.8	-4.8	99.0*	15.1	2.3	-6.9
O=c1c2ccccc2[nH]c(=S)n1Cc1cccnc1	5.8	3.0	2.9	-0.5	x	x	x
CC(C)N(Cc1ccccc1)S(=O)(=O)c1ccc(F)cc1	18.5	-10.2	47.0	59.4*	48.7*	33.6*	32.8*
CNC(=S)N/N=C(\C)c1ccc(N2CCOCC2)cc1	x	x	x	67.5*	-18.1	6.5	-67.9
O=C(COC(=O)c1ccccc1NS(=O)(=O)c1cc([N+](=O)[O-])ccc1Cl)c1ccccc1	-1.7	10.2	2.3	x	x	x	x
Cc1ccccc1-n1nc2c(c1NC(=O)/C=C\c1ccc3c(c1)OCO3)CSC2	5.5	7.0	x	-10.2	x	x	x
CC(=O)Nc1ccc(S(=O)(=O)Nc2c(C)n(C)n(-c3ccccc3)c2=O)cc1	1.7	9.7	-10.3	3.2	x	x	x
COc1ccc(/C=C2\SC(=S)N(CCCC(=O)N3CCCCC3CCO)C2=O)cc1 (stereo not drawn)	3.5	3.3	-20.8	65.7*	24.7	13.3	16.8
O=C(COC(=O)c1cnc(Cl)c(Cl)c1)NCCC1=CCCCC1	4.2	-6.2	-6.1	50.9	9.4	17.1	0.0
Cn1c2ccc(F)cc2c2ncn(CCN3CCOCC3)c(=O)c21	-17.1	-31.3	4.7	-5.1	x	x	x
O=C(NNC(=O)c1cccc(Cl)c1)NNC(=O)c1cccc(Cl)c1	5.1	-2.8	-4.6	52.6	12.4	-12.0	-12.4
SMILES	Jurkat NFkB inh	697 NFkB inh	Beta apoptosis	Gli-Sufu block	Gli antag conf	Gli cytotox	Wnt3a counter
CCC(C)Nc1nc(N)c([N+](=O)[O-])c(Nc2ccccc2OC)n1 (stereo not drawn)	8.6	-26.9	-4.4	9.3	x	x	x
CCN(CC)S(=O)(=O)c1cccc(C(=O)N[C@@H](C)c2nc3ccccc3[nH]2)c1	-9.5	26.3	-3.8	x	x	x	x
CN(C)c1ccncc1C(=O)Nc1ccc(F)cc1F	3.8	-10.9	-7.9	58.6*	19.3	-3.1	3.6
CC[C@]12c3[nH]c4cc(CCC(=O)N(C)C)ccc4c3CCN1C(=O)[C@@H](CC(=O)NC/C=C(\C)CCC=C(C)C)C[C@@H]2C(=O)N1CCN(C(=O)c2ccco2)CC1	x	24.4	x	78.8*	77.1*	30.0*	30.6*
COc1ccc(C)cc1NC(=O)C1CCN(S(=O)(=O)c2cccc3cccnc23)CC1	17.3	10.3	x	0.0	x	x	x
COc1cccc(OCC(=O)Nc2ccncc2)c1	15.3	11.3	-2.7	-0.5	x	x	x
CCN1C(=O)c2cccc3c(S(=O)(=O)Nc4nc(C)cs4)ccc1c23	3.8	25.0	-7.1	-57.8	x	x	x
COc1ccccc1C(=O)Nc1ccc2c(c1)OCCO2	-99.9	-124.4	-2.1	-70.6	x	x	x
O=c1[nH]c(=O)n(-c2ccc(F)cc2)c2c1C(C(F)(F)F)(C(F)(F)F)N=C(c1ccc(F)cc1)N2	19.8	-46.6	75.8*	75.2*	68.5*	10.0	77.2*
COc1ccc(Cl)cc1NC(=O)CCc1nnc2ccc(N3CCN(C)CC3)nn12	-0.2	-25.7	1.1	59.8*	35.9	13.0	-6.7
S=C1NC[C@H](CC2CCCCC2)N1CC1CCCCC1	-5.2	-30.0	22.6	65.1*	8.8	18.6	-2.0
Fc1ccccc1-c1csc(-c2cccnc2)n1	-34.3	-35.0	5.4	31.0	x	x	x
CCCNC(=O)C1CC(=O)N(c2ccc(OCc3ccc(Cl)cc3)cc2)C1 (stereo not drawn)	-127.8	-30.5	x	13.4	x	x	x
COc1ccc(N2CCN(C3CC(=O)N(C)C3=O)CC2)cc1 (stereo not drawn)	10.7	6.6	-3.4	67.0*	25.2	0.9	8.9
COCc1cc(=O)[nH]c(Nc2nc3ccc(C)cc3o2)n1	-5.9	-243.0	79.7*	50.5	63.0*	26.4*	-133.2
O=C(COc1ccccc1)N1CCN(S(=O)(=O)Cc2ccccc2)CC1	-5.1	7.3	-3.2	3.5	x	x	x
COc1cc2[nH]c(=O)n(Cc3ccccc3Cl)c(=O)c2cc1OC	-8.6	16.4	2.3	54.9	30.9	5.9	10.4
O=C(NC1CCCC1)c1cc(COc2ccc3ncccc3c2)on1	45.5	-20.3	104.3*	53.9	63.2*	24.1	21.2
COc1cc(C(=O)NC2CCN(C)CC2)ccc1Nc1ncc2c(n1)N(Cc1ccccc1)CCC(=O)N2C	x	x	x	90.8*	88.7*	20.2	-100.5
CC1(C(=O)OCC(=O)Nc2ccc(Cl)cn2)CC1(Cl)Cl (stereo not drawn)	-5.7	-8.6	1.1	-11.8	x	x	x
O=c1oc2c3c4c(cc2s1)CCCN4CCC3	15.1	4.4	-12.8	1.0	x	x	x
CCN1C/C(=C\c2cc(OC)c(OC)c(OC)c2)C2=NN(c3ccccc3)C(c3cc(OC)c(OC)c(OC)c3)C2C1 (stereo not drawn)	x	x	x	53.2	29.8	16.9	-9.2
Cc1cc(CNCc2cn(C)nc2-c2ccc(Oc3ccccc3)cc2)on1	12.2	1.3	3.6	27.9	x	x	x
CN(C)c1ccc(NC(=O)CN2CCC(N3CCCCC3)CC2)cc1	-8.0	-5.7	0.5	52.6	18.6	6.6	6.1
